# Results from the supplement of paper PMC6555819.
# Key:
# Assay in all cases: PBM binding z-score (relative to random genomic background probes); higher = stronger binding; sequences stand for … in GC…GCGATTGACAGCGTAGAATGAAGG
# [1] = system: RARb homodimer (NR concentration 270 nM)
# In short: (§1)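 Regression normalization was applied to scanned fluorescence from custom Agilent 4×180K protein-binding microarrays. Before scanning, arrays were incubated 1 h with ligand-free nuclear receptor dimers, and binding was detected with antibodies against each partner (one per run). Binding z-scores use the random background probes as reference.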
# [2] = system: RARg:RXRa (NR concentration 270 nM, RXRa partner concentration 90 nM)
# In short: as §1
# [3] = system: RARg homodimer (NR concentration 270 nM)
# In short: as §1
# [4] = system: RXRa DBDmut IVT, anti-RXR (DBD mutation: RXRa K156A/R161A, NR concentration 90 nM)
# In short: as §1
# [5] = system: RXRa homodimer (NR concentration 180 nM)
# In short: as §1
# [6] = system: THRa:RXRa (NR concentration 90 nM, RXRa partner concentration 90 nM)
# In short: as §1
# [7] = system: THRa homodimer (NR concentration 90 nM)
# In short: as §1
# [8] = system: VDR homodimer (NR concentration 270 nM)
# In short: as §1
Sequence,PBM binding z-score [1],PBM binding z-score [2],PBM binding z-score [3],PBM binding z-score [4],PBM binding z-score [5],PBM binding z-score [6],PBM binding z-score [7],PBM binding z-score [8]
CCTAGTGGGCCAAAGGTCATTGATTCCAATGCTC,4.6,5.89,4.92,1.92,6.9,3.22,0.756,3.23
GATTACGGGTCAAAGGTTATAGCATGAATAGAAT,3.44,7.12,4.85,2.27,9.48,3.95,0.146,1.64
CGTCCAAGGTCATAGGAGGTCACTGAAGACAGAT,5.4,7.13,7.45,4.05,7.22,5.37,3.68,5.28
CGAACTAGGTCACCAGGCCAGTGAAGAGGTTGGA,3.33,4.61,5.11,1.05,3.21,2.98,0.969,0.372
CTCGAAAGGTCGTGCTCAGGTGAGTATGCCAAAC,2.94,5.26,3.88,2.18,4.88,4.11,0.926,0.764
TTAACAAGGTGAAAGGTCGTTGATGCACGCCTTG,2.51,4.28,2.1,0.328,6.17,3.51,0.757,1.24
CGAACTAGGTCACCAGGACAGTAAAGAGGTTGGA,3.58,4.57,5.2,1.79,3.38,3.29,1.86,0.977
CAATGTAGGTTAAGGGGGTCATTCAGTTTGAAAG,4.09,5.27,3.94,3,5.94,3.9,2.81,6.76
CCTTACGGGTCACGGTTATAGCACGGGTGGTACG,3.58,5.47,5.06,0.501,6.44,3.28,0.418,1.26
CGAACTAGGTCAGAGCAGGACAGTGAAGGATGAT,1.84,2.48,3.25,0.613,1.11,4.2,0.0649,-0.21
CGAACTATGTCACCAGGACAGTGAAGAGGTTGGA,0.797,0.591,0.719,-0.0649,0.602,1.66,0.878,0.455
ACTAGTTGGTCAGCTGAGGTCACACAAAATTCGG,4.3,4.32,4.78,1.52,4.23,5.01,5.35,3.83
TCGAGTAGATTACGGGGGCATTCAGGGATGAAGA,1.26,1.41,0.834,1.65,1.35,3.66,0.874,3.02
ATATGTTGGTTAGGGTCATTCAGAAAGTAGGGAA,3.19,3.79,2.71,2.64,5.05,4.08,3.71,4.01
CCGAGTAGGTTACGAGGGGGCATTCTGTGCGAAT,2.05,3.13,2.43,1.11,1.68,3.55,0.547,2.56
ATATGTAGGTTAGGGTCATTCTGAAAGTAGGGAA,3.35,3.61,2.78,2.79,4.88,4.05,3.12,3.77
ATATGTAGGTTAGGGTCATTTAGAAAGTAGGGAA,3.38,3.86,2.8,2.29,5.07,4.06,3.22,3.84
ATATGTAGCTTAGGGTCATTCAGAAAGTAGGGAA,2.97,3.71,2.73,2.16,4.87,4.07,3.15,3.71
ATATGTAGGTGAAGGGTCATTCAGGTTGGTTCGC,3.76,4.77,3.15,2.06,5.6,3.55,1.35,4.34
TAGCCTAGGTCATAGGCCAGTATACCACGCGAAC,2.58,3.89,4.21,0.7,3.51,2.65,0.622,0.651
ATATGGAGGTTAGGGTCATTCAGAAAGTAGGGAA,3.98,4.17,2.98,2.42,5.24,4.27,3.55,3.4
TCGAGTAGCTTACGGGGGCATTCAGGGATGAAGA,0.903,1.03,0.544,1.14,1.12,3.35,0.239,2.71
ACTTACGGGTCAAGGAGGTTATAGCACGCGTATA,3.46,5.23,4.78,2.07,5.73,3.33,0.489,2.26
AGAATGAGGTTACCAGAGATCAGGGAAACGCTTG,0.721,2.28,1.8,1.1,2.88,3.28,0.705,0.106
ATACGTAGGTTACATCCGGGTCATTCAGGCTATG,2.79,3.59,2.17,0.372,3.06,3.81,2.5,2.66
GGAACGAGCGCAAAGTTGATAGCATCTGTCGACG,-0.951,-0.446,-0.392,-0.219,-0.2,-0.823,-1.24,-0.905

Sequence,PBM binding z-score [1],PBM binding z-score [2],PBM binding z-score [3],PBM binding z-score [4],PBM binding z-score [5],PBM binding z-score [6],PBM binding z-score [7],PBM binding z-score [8]
CTAAGTAGGTTAAGGGGGTCATTCAGTTTGAAAG,3.97,4.97,4.03,2.69,5.62,3.64,2.28,6.08
CCTTACGGGTCAGTGACAGGTTATAGCATTTGGA,2.85,4.61,3.43,1.05,3.29,2.15,0.134,0.572
ATCTCTAGGTCAAAGTTCAGTGAATCCCGAGGAT,4.18,6.01,5.62,2.65,6.97,3.76,1.76,3.19
ATACCAAGGTGATCGTGAGTTCGTTGATACTAAC,0.465,0.682,0.338,1.2,0.456,1.58,0.74,4.63
GCTCGGGGGACAAGGTCAGAGCTTTGTCCGTAGA,3.12,4.71,4.55,1.43,3.63,3.48,1.91,1.47
TGGAGTAGGTTACGGGGGCATTCAGGGATGAAGA,2.94,3.75,3.39,2.16,2.83,4.11,2.48,3.94
TGTCAGAGTTCAAAGGTAACGTAAGTATCCACAC,3.41,5.95,5.28,4.83,7.51,3.53,-0.159,5.41
CCGAGTAGGTTACGAGGGGACATTCAGTGCGAAT,1.22,1.25,1.25,0.594,0.907,4.11,0.165,1.46
CTATGTAGGTTAAGGGGGTCATTGAGTTTGAAAG,4.02,5.46,4.18,2.81,5.76,4.01,2.02,7.05
TCTTGTAGATCAAAGGTTAAGACAGCCGAAGCCT,1.45,1.94,1.05,0.925,3.08,1.24,-0.0838,0.141
CTATGTAGGTTAAGGCGGTCATTCAGTTTGAAAG,1.65,1.31,1.44,0.518,0.704,0.878,-0.0284,0.465
TGAATGAGGTTTAAGATCAGGGAACGTGGCGTCG,-0.403,0.0866,0.0198,-0.0681,0.388,0.0282,-0.624,-0.231
TGAATGAGGTGAAAGATCAGGGAACGTGGCGTCG,0.154,1.51,0.868,-0.365,2.17,2.78,0.878,-0.213
CGAACTAGGTCAAAGGACAATGAAAGGCGACGTA,3.04,4.01,4.77,1.13,3.35,2.67,0.783,0.585
ATATGTAGGTTAGGTTCATTCAGAAAGTAGGGAA,1.29,1.47,1.35,3.43,2.17,1.8,0.787,5.47
CAAAGTAGGTCACCGGAAGGTCAAAGTCCGCATG,5.78,8.47,7.72,1.72,7.28,4.35,2.03,3.66
CCGTACGGGTCAAGGTTATAGCACGGGTGGTACG,3.24,4.93,4.6,0.337,5.61,3.09,0.588,1.37
CGAACTAGGTCACCAGGACAGAGAAGAGGTTGGA,3.46,4.58,5.47,1.79,3.97,3.37,1.89,0.617
CGAACTAGGTCACCAGGACCGTGAAGAGGTTGGA,3.25,4.44,5.18,1.08,3.5,2.89,1.07,0.39
CCGAGTAGGTTACGAGGGGGCATTCCGTGCGAAT,1.89,3.09,2.37,1.01,2.12,3.56,0.446,2.75
CCTACTGGGGCAAAGGTCATTGATTCCAATGCTC,4.6,6.11,4.61,0.782,6.93,3.66,0.71,1.92
CCGAGTAGGTTACCAGGGGGCATTCAGTGCGAAT,2.4,2.93,2.52,0.717,2.06,3.68,0.758,3.64
CAAACTAGGTCAAAGGTCAAAGTTGAGCCAACCA,5.46,9.07,7.7,3.35,10.5,4.95,1.92,3.15
AGATGTAGGTTAGGGTCATTCAGAAAGTAGGGAA,3.52,3.98,3,2.56,4.81,3.92,3.4,4.44
CTCGAAAGGTCGAGCTCAGGTGAGTATACCAAAC,2.85,4.89,4.58,1.39,4.04,4.03,0.791,0.31
ATCGAAAGGTCGTGAAGTGAGTATACAGAAAGGC,2.17,3.85,3.56,1.38,4.35,2.18,0.0261,1.02
